Some targets named below: TMEM218; TMEM229B; TMEM22; TMEM231; TMEM8B; TNFAIP6; TNPO2; TRAPPC2; TRIM38; TRMT1; TRPC4; TRO; TRPM3.
What all share (experiment): pooled miR-30 sensor sort-seq; sequence = guide strand
Common to all, as to conditions: shRNA
Further: reference of the scale not given here.

Sequence TTAACTTCCACTTCTGGGGCTG displayed a sensor-assay potency score (higher = more potent) with TMEM218 of 0.528. Consider TGGCATACAGGTACCAGCGGGA, for which, in the test with TMEM229B, the sensor-assay potency score (higher = more potent) was -0.837. TTAACAAAGAATTGTCTTCATC: in the test with TMEM22, the sensor-assay potency score (higher = more potent) is -1.39.

In the test with TMEM231, TAGGCCACCACAGCTCAGCGGC showed a sensor-assay potency score (higher = more potent) of -1.06. As to ATCACCTCGCAGAAGTAGCCGT, in the test with TMEM229B, the sensor-assay potency score (higher = more potent) is -0.867.

Take TCTCTAGTCGAAACGAGCGGGA: in the test with TMEM231, the sensor-assay potency score (higher = more potent) is -0.413. Consider TCCTTGTCGAAGCGGAGGCGGA, for which the sensor-assay potency score (higher = more potent) with TMEM229B was -1.59.

TAACTTCCACTTCTGGGGCTGG had a sensor-assay potency score (higher = more potent) with TMEM218 of -0.428. The sequence ATTGTCTTCATCAACAATGTTT had a sensor-assay potency score (higher = more potent) with TMEM22 of -0.906.

As for TTTTTTTCTGCAAAGCTCTGGA, in the test with TMEM22, the sensor-assay potency score (higher = more potent) worked out at 0.243. Sequence TAAGAAATGACTTCCACAGGGT displayed a sensor-assay potency score (higher = more potent) in the test with TMEM231 of 0.705. Sequence TAGCTGGTAACCACAGCCCCGG yielded a sensor-assay potency score (higher = more potent) with TMEM8B of -1.14. Same read-out and setting: then TCCATGTCGGTCAAGCTGCAGA, with -1.7. TAGTACTTGTATTTTTTCCTTG: in the test with TNFAIP6, the sensor-assay potency score (higher = more potent) is -0.262. Still for that read-out and setting: then TGAAGCATCACTTAGAAACTTC, with 0.148. TCATCTTCTGACTTGAGTCTGG yielded a sensor-assay potency score (higher = more potent) in the test with TNPO2 of 0.0435. In the test with TNPO2, TTTTCCAGCAGTGTCTTGGGTG registered a sensor-assay potency score (higher = more potent) of -0.0437. Consider ATGAGCTATGAACTGGTTCAGA, for which the sensor-assay potency score (higher = more potent) in the test with TRAPPC2 was -1.51.

In turn, TTTCTGTCAAATGCACTTGATC came in with a sensor-assay potency score (higher = more potent) with TRAPPC2 of -1.44. In turn, TATAAAAGGATACAACTCCGGC showed a sensor-assay potency score (higher = more potent) with TRIM38 of -0.57. TCTGTCTTCAAGTTGCTTCAGT came in with a sensor-assay potency score (higher = more potent) in the test with TRIM38 of 0.253. Sequence TTGAGCTGGACATTCCGGCGTA came in with a sensor-assay potency score (higher = more potent) with TRMT1 of 0.567. Sequence TCTCCTGGAACCTTGATCTGGA returned a sensor-assay potency score (higher = more potent) with TRMT1 of -0.0549. Still for that read-out and setting: then TAGTCTCTGATAGTCGCTCCCG, with -0.643. TAACACACATTGTTCACTGAGA gave a sensor-assay potency score (higher = more potent) with TRPC4 of -0.436. In the test with TRO, TTCATCTTGCTAGTCTCGTGGT gave a sensor-assay potency score (higher = more potent) of 0.132.

Take TCATTGAGCTGGACATTCCGGC: the sensor-assay potency score (higher = more potent) with TRMT1 amounted to 0.0258.

TTGATGGGGATCTTTGTCTGGT displayed a sensor-assay potency score (higher = more potent) in the test with TRO of -0.592. For the sequence TATACTAGAGTCCTCTTCTTTT, the sensor-assay potency score (higher = more potent) in the test with TRPC4 was -1.18. As for TTTGCGTGTCCTTCTCTCCTGG, the sensor-assay potency score (higher = more potent) with TRMT1 was found to be 0.33. The same measure, in the same setting: under TAGTACAGAGGCACGTCCGGGA stands -0.101; under TAGAAGTCAGCGCTGATGCTGA, -0.13.

TTCTCTGGAACTTCTCGTCTGA showed a sensor-assay potency score (higher = more potent) in the test with TRPC4 of -0.126. TTGAGCACACTGCCAAAGCTGG had a sensor-assay potency score (higher = more potent) with TRO of -0.914. In the test with TRPC4, TTTGGTATTATAGGAACCGTGT came in with a sensor-assay potency score (higher = more potent) of -0.294. In the case of TAGTATTAGATGCACTGCCAAA, the sensor-assay potency score (higher = more potent) with TRO was -1.27. AATGTCGTCAACCATGTCGTTC displayed a sensor-assay potency score (higher = more potent) in the test with TRPM3 of -1.05. Regarding TAGATGTTGAGTCTGGAGCGTG, the sensor-assay potency score (higher = more potent) with TRPC4 is -0.516.

On to TAGTGCTCAGTGTACCACCAAA, for which the sensor-assay potency score (higher = more potent) with TRO is -1.66. The same measure, in the same setting: then TTGGTCAGCATTTGGAGTCTGG, with 0.322. On the same count and under the same terms, then TTGAGTGCACTGCCAAAGCTGA, with -0.944.

For the sequence TCGTTTGCAACCACAGATCTGA, in the test with TRMT1, the sensor-assay potency score (higher = more potent) is -0.44. Regarding TAAAATGCTCTTTCTATCCAGG, the sensor-assay potency score (higher = more potent) in the test with TRPM3 is -0.366. Consider TATTGTTCCAAAACTTTCTGGC, for which the sensor-assay potency score (higher = more potent) in the test with TRPC4 was 0.627.

In turn, TTCTTTTGCATGTTTCTCCTTT showed a sensor-assay potency score (higher = more potent) with TRPC4 of 0.299. In turn, TTGCGTGTCCTTCTCTCCTGGA yielded a sensor-assay potency score (higher = more potent) with TRMT1 of -0.847. For the sequence TTAGTAATAGTCTTTATAGGGG, the sensor-assay potency score (higher = more potent) in the test with TRO is -0.72.

TTGTCTTCGAAGTTTCACCTCT yielded a sensor-assay potency score (higher = more potent) with TRPM3 of 0.148. The same measure, in the same setting: then TTCTATACCACCTTTGTCTTTC, with 0.0572. In the test with TRO, TACACCACTAAAGCCAGCCGTG displayed a sensor-assay potency score (higher = more potent) of -1.01. Sequence TCGGTGACTGTCGTCTCCTGGA displayed a sensor-assay potency score (higher = more potent) with TRMT1 of -1.21. In the test with TRO, TTGGGTGTGTCCTTGGTCGTTC showed a sensor-assay potency score (higher = more potent) of 0.127. As for TTGAATGGACACACTCTCTTTC, in the test with TRPC4, the sensor-assay potency score (higher = more potent) was -0.228.

Regarding TAAAATGGCCACATCTCGCGGT, the sensor-assay potency score (higher = more potent) in the test with TRO is 0.238.

The sequence TATTTCTCTCAAGTGGTCCTGC returned a sensor-assay potency score (higher = more potent) in the test with TRPC4 of 0.27. TTTCATCTTGCTAGTCTCGTGG registered a sensor-assay potency score (higher = more potent) in the test with TRO of 0.184. The sequence TTGACGAGCAACTTCTTCTGAA had a sensor-assay potency score (higher = more potent) in the test with TRPC4 of 0.0812. Same read-out and setting: then TATGAGACTATTGTCATCTCGG, with 0.182. The same measure, in the same setting: then TTGAGTAGAACAACCAGAGAGA, with -0.452.

In turn, TTGTTCTGAAGCAGCCTGCGTC gave a sensor-assay potency score (higher = more potent) with TRMT1 of -0.663.

The values above are taken from the OligoGym collection.
